The results in this text go back to ChEMBL document CHEMBL1961873, “Compounds: GSK PKIS; Assays: Nanosyn kinase panel” (2012).

The test system of one experiment is T1, Receptor-type tyrosine-protein kinase FLT3 (Homo sapiens), P36888 [D835Y].
T1 sequence (whole entry): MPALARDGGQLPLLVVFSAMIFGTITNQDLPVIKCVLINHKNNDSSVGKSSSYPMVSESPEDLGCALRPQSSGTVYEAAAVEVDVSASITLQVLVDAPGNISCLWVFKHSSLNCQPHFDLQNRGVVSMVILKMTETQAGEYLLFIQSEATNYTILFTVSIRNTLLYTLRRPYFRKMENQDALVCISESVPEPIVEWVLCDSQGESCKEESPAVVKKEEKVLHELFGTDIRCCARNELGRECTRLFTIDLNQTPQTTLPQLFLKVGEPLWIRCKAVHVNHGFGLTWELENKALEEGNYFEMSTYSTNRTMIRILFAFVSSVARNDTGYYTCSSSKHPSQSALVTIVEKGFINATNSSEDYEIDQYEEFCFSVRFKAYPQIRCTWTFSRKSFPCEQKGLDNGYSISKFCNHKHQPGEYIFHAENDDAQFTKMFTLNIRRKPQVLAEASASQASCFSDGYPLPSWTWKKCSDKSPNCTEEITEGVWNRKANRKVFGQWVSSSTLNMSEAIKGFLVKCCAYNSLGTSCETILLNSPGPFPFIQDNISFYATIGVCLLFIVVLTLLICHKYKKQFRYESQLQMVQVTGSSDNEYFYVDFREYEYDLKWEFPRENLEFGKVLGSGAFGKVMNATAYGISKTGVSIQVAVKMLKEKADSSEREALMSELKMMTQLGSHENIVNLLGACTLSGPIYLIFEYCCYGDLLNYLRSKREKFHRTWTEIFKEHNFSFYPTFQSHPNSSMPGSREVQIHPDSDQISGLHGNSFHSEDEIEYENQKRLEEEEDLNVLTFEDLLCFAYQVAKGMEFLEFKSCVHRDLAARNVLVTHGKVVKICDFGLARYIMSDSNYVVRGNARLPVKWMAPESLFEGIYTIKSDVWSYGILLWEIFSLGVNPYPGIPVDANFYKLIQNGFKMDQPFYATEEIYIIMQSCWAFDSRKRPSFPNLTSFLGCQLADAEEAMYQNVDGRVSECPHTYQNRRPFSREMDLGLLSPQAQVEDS
The following applies: at 0.1 µM.
Regarding `COc1cc2c(cc1Nc1nc(N3CCc4ccccc43)c3cc[nH]c3n1)N(C(=O)CN(C)C)CC2`, the inhibition – broadly, the drop in the measured response relative to a control, in per cent – was -2.55%.

Turning to `CCN1CCC(CC(=O)Nc2n[nH]c3nc(-c4cccs4)c(Br)cc23)CC1`, the inhibition is 3.26%.

`NCc1ccc(-c2nc(-c3ccc(Cl)c(O)c3)c(-c3ccncc3)[nH]2)cc1`: the inhibition was determined as 2.87%.

`COC(=O)Nc1nc2cc(Oc3ccc(NC(=O)Nc4cccc(C(=O)O)c4)cc3)ccc2[nH]1`: the inhibition turned out to be 3.31%.

On to `O=C(Nc1n[nH]c2nc(-c3ccco3)c(Br)cc12)C1CC1`, for which the inhibition is -1.82%.

With `CCn1c(-c2nonc2N)nc2cnc(Oc3cccc(NC(=O)c4ccc(OCCN5CCOCC5)cc4)c3)cc21`, the inhibition was -3.34%.

Regarding `COc1cccc(-n2ncc3c(N/N=C/c4cccc(F)c4)ncnc32)c1`, the inhibition came to 9.42%.

Consider `Nc1ncnc2occ(-c3ccc(NC(=O)Nc4cccc(C(F)(F)F)c4)cc3)c12`, for which the inhibition was 18.4%.

For `CCn1c(-c2nonc2N)nc2cncc(C(=O)N3CC[C@H](N)C3)c21`, the inhibition is -5.73%.

As for `COc1cc2ncn(-c3cc(O[C@@H](C)c4ccccc4Cl)c(C(N)=O)s3)c2cc1OC`, the inhibition was -3.12%.

As for `CCCN1CCC(Oc2cc(Nc3nc(Nc4cccc(F)c4C(N)=O)c4cc[nH]c4n3)c(OC)cc2Cl)CC1`, the inhibition is -3.12%.

In the case of `[O-][S+]1CCN(Cc2ccc(-c3ccc4ncnc(Nc5ccc(OCc6ccccc6)c(F)c5)c4c3)o2)CC1`, the inhibition is -4.8%.

For the compound `Cc1ccc(C(=O)NC2CCCCC2)cc1-c1ccc(C(=O)NCC2CC2)cc1`, the inhibition is -1.58%.

Consider `CNC(=O)c1cncc(/C=C/c2c(Cl)cccc2Cl)c1`, for which the inhibition is -3.3%.

With `CN(C)c1cc2c(Nc3ccc4nc(Cc5ccccc5)[nH]c4c3)ncnc2cn1`, the inhibition was -0.65%.

Take `CCn1c(-c2nonc2N)nc2ccncc21`: the inhibition was -3.67%.

In the case of `Fc1cccc(COc2ccc(Nc3ncnc4sc(-c5cccs5)cc34)cc2Cl)c1`, the inhibition is -2.12%.

`Cc1ccc(NC(=O)c2ccnc(N3CCCC3)c2)cc1-c1ccc(C(=O)NCC2CC2)cc1`: the inhibition was -8.49%.

For a further experiment, the target named is Non-receptor tyrosine-protein kinase TYK2 (Homo sapiens) (UniProt P29597). To be noted: at 1 µM.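 Further: values are mean percent inhibition of TYK2 kinase.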
Sequence of Non-receptor tyrosine-protein kinase TYK2 (Homo sapiens) (P29597 whole entry): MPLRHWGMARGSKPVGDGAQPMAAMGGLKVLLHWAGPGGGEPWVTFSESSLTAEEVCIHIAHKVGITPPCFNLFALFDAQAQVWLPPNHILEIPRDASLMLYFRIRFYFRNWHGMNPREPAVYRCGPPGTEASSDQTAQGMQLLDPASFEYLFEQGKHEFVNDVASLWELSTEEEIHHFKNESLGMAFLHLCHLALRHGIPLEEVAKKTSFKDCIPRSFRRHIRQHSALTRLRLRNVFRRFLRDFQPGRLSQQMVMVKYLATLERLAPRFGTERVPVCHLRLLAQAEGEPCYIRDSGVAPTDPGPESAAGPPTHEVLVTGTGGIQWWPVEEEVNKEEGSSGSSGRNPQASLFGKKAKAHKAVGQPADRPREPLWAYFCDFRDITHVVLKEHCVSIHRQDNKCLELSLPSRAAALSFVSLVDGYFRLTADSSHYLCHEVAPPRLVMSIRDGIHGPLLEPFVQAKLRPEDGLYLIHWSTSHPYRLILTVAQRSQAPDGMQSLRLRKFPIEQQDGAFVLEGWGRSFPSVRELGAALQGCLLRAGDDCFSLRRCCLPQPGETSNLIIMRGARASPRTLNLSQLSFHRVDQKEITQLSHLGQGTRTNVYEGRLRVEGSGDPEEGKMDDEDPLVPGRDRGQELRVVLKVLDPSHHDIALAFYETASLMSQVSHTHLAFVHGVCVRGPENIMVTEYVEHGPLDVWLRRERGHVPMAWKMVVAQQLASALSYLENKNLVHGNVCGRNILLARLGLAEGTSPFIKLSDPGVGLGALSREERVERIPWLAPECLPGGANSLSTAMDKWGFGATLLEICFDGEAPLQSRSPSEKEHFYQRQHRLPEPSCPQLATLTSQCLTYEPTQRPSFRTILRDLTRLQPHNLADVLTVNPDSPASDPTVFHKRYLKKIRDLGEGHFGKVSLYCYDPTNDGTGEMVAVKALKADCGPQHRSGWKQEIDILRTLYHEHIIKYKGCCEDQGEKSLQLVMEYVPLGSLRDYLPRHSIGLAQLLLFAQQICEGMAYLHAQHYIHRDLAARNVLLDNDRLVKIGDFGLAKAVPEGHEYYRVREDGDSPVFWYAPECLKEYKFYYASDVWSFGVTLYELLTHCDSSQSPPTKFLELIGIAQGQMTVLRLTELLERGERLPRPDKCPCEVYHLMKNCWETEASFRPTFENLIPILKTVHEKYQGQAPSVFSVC
For the compound `CS(=O)(=O)CCN(CC#N)Cc1ccc(-c2ccc3ncnc(Nc4ccc(OCc5cccc(F)c5)c(Cl)c4)c3c2)o1`, the inhibition is -4.41%.

With `CC(=O)Nc1cccc(C#Cc2cncnc2Nc2ccc(OCc3cccc(F)c3)c(Cl)c2)n1`, the inhibition worked out at 2.39%.

`COc1ccccc1Nc1ncc(-c2ccccc2)o1`: the inhibition was -0.92%.

Regarding `NS(=O)(=O)c1cccc(-c2ccc3c(NC(=O)C4CC4)n[nH]c3c2)c1`, the inhibition amounted to 1.94%.

With `Cc1nnc(-c2ccc(C)c(-c3ccc(C(=O)Nc4cccc(C#N)c4)cc3)c2)o1`, the inhibition was -1.12%.

Regarding `COc1ccc(-c2nn3ncccc3c2-c2ccnc(Nc3ccc(Cl)c(C(F)(F)F)c3)n2)cc1`, the inhibition was found to be 1.02%.

Turning to `O=C1NC(=O)C(c2ccc(Cl)cc2)=C1Nc1ccc(Cl)c(C(=O)O)c1`, the inhibition amounted to 0.43%.

`COC(=O)Nc1nc2cc(Oc3cccc(NC(=O)Nc4cc(C(F)(F)F)ccc4F)c3)ccc2[nH]1`: the inhibition came to 1.94%.

With `O=C1NC(=O)C(c2cccc(Cl)c2)=C1Nc1ccc(O)c(Cl)c1`, the inhibition stood at 20%.

Regarding `CCCN1CCC=C(c2ccc(Nc3nc(Nc4ccccc4C(N)=O)c4cc[nH]c4n3)c(C)c2)C1`, the inhibition was -1.46%.

For the compound `Nc1nc(-c2ccc3c(c2)C(=Cc2cc(Br)c(O)c(Br)c2)C(=O)N3)cs1`, the inhibition worked out at 2.43%.

As to `O=C1NC(=O)C(c2ccccc2Cl)=C1Nc1cccc(O)c1`, the inhibition is -2.87%.

`CCc1cccc(NC(=O)Nc2ccc(Oc3ccc4nc(NC(=O)OC)[nH]c4c3)cc2)c1`: the inhibition was -2.46%.

In the case of `CC1=C(C(=O)Nc2ccc3[nH]ncc3c2)C(c2ccc3ccccc3c2)CC(=O)N1` (configuration not stated), the inhibition amounted to 4.98%.

On to `CS(=O)(=O)Nc1ccc(N/C=C2\C(=O)Nc3ccccc32)cc1`, for which the inhibition was determined as 9.24%.

As for `COc1cc2c(cc1Nc1nc(N3CCc4ccccc43)c3cc[nH]c3n1)N(C(=O)CN(C)C)CC2`, the inhibition is -2.82%.

With `CCN1CCC(CC(=O)Nc2n[nH]c3nc(-c4cccs4)c(Br)cc23)CC1`, the inhibition turned out to be 2.37%.

As for `NCc1ccc(-c2nc(-c3ccc(Cl)c(O)c3)c(-c3ccncc3)[nH]2)cc1`, the inhibition is -1.84%.

In the case of `COC(=O)Nc1nc2cc(Oc3ccc(NC(=O)Nc4cccc(C(=O)O)c4)cc3)ccc2[nH]1`, the inhibition was -0.42%.

As to `O=C(Nc1n[nH]c2nc(-c3ccco3)c(Br)cc12)C1CC1`, the inhibition was -1.51%.

For `CCn1c(-c2nonc2N)nc2cnc(Oc3cccc(NC(=O)c4ccc(OCCN5CCOCC5)cc4)c3)cc21`, the inhibition is -1.28%.

`COc1cccc(-n2ncc3c(N/N=C/c4cccc(F)c4)ncnc32)c1`: the inhibition was -0.15%.

Regarding `Nc1ncnc2occ(-c3ccc(NC(=O)Nc4cccc(C(F)(F)F)c4)cc3)c12`, the inhibition was -3.79%.

For the compound `CCn1c(-c2nonc2N)nc2cncc(C(=O)N3CC[C@H](N)C3)c21`, the inhibition was -0.04%.
